The source of these data is ChEMBL document CHEMBL3988442, “University of Dundee, Small-Polar-MMV Screening Library” (2021).

What all share (design): scale not given: direction of the effect not stated beside the values
The target of test [1] is Protein translocase subunit SecA (Escherichia coli (strain K12)) (UniProt P10408). Briefly: Assay to Identify E. coli SecA ATPase Inhibitors. The note with it: 30 µM. In kind it is functional.
The target of test [2] is T1, Ubiquitin-activating enzyme e1, putative (Leishmania donovani (strain BPK282A1)) (UniProt E9BSI1).
T1 sequence (whole entry): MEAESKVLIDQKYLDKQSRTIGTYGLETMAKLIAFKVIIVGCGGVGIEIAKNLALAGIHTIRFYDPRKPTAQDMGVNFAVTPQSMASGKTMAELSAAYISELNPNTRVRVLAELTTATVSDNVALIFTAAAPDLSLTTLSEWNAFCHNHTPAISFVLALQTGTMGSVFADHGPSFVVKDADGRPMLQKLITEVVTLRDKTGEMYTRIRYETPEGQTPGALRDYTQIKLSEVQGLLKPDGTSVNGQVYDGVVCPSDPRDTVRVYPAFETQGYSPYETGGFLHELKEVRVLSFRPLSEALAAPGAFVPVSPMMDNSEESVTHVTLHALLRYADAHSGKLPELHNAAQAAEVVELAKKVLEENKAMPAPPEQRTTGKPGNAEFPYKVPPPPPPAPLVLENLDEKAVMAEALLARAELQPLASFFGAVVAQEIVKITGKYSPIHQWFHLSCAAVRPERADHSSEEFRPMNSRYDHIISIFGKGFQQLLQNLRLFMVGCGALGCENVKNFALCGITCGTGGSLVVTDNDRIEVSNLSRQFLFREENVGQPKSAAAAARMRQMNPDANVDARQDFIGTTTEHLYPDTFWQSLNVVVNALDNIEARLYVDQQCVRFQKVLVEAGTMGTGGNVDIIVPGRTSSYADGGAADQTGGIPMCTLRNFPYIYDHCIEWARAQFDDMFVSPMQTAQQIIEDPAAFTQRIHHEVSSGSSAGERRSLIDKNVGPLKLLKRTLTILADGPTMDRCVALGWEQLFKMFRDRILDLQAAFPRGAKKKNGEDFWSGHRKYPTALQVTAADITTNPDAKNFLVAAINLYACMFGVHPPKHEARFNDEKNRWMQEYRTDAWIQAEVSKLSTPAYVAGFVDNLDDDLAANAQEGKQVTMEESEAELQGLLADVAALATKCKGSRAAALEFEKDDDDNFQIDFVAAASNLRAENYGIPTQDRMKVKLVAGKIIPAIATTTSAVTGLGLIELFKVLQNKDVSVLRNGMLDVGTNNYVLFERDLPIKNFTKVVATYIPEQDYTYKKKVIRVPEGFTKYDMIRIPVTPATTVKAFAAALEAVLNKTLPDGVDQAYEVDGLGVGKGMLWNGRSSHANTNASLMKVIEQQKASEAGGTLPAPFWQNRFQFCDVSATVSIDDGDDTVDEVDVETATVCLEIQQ
Briefly: Leishmania donovani Ubiquitin Activating Enzyme (LdE1). The format is functional. The note with it: 30 µM.

Test [3] addresses AMP-activated protein kinase, AMPK (Homo sapiens) (UniProt P54646+O43741+P54619+Q9UGJ0+Q9Y478+Q13131+Q9UGI9). Briefly: AMP-dependent Kinase enzyme assay. An in vitro enzyme assay that detects ADP turnover that is directly proportional to AMPK activity. This uses naive AMPK that is activated during the assay with MK-8722. The format is functional. The note with it: 30 µM.
For test [4], the target named is Sialic acid-binding Ig-like lectin 9 (Homo sapiens) (UniProt Q9Y336). Briefly: Hs-Siglec9 ALPHAscreen SOP 20170721. The note with it: 10 µM. In general terms: Bead proximity is the source of the signal in Alpha formats.
A further test has as its system Trypanosoma cruzi. Briefly: Trypanosoma cruzi phosphomannomutase and mannose-1-phosphate guanylyltransferase assay. In kind it is functional. Particulars: 10 µM.
For test [5], the target named is T2, Arginase-2, mitochondrial (Homo sapiens) (UniProt P78540).
T2 sequence (whole entry): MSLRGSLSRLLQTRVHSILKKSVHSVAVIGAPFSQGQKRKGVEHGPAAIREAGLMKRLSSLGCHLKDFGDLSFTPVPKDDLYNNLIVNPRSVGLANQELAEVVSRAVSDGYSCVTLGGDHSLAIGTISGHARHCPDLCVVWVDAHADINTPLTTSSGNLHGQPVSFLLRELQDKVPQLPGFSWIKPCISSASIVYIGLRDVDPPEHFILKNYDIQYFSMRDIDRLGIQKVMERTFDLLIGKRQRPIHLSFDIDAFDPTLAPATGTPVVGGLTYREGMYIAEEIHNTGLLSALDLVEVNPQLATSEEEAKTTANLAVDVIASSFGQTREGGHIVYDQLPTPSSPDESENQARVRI
Briefly: in vitro enzyme assay to detect the production of urea directly proportional to the activity of Arginase II. Also: in the data most compounds retested in dose-response had high values. The format is functional. The note with it: 33.3 µM.

Test [6] addresses T3, Proteasome subunit beta (Trypanosoma cruzi) (UniProt O96673).
T3 sequence (whole entry): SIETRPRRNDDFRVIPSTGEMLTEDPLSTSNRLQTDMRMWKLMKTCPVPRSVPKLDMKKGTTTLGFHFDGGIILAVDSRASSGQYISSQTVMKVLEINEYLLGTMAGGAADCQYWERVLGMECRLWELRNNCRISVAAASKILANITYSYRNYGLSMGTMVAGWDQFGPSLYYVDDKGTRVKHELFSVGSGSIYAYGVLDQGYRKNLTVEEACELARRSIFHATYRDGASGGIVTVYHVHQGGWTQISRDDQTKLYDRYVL
Briefly: Trypanosoma cruzi proteasome chymotrypsin-like activity (TcProtChymo) assay. Also: in the data most compounds retested in dose-response had high values. Particulars: 9.37 µM. The format is functional.

The species named for the next test is Homo sapiens. Briefly: To identify inhibition of the IFN signalling (Jak-Stat) pathway via expression of an eGFP reporter gene under the control of an IFN-stimulated response element (ISRE) containing MxA promoter. In kind it is functional. Particulars: 30 µM. Background: Reporter assays use an easily measured gene product as a stand-in for the process of interest.

The target in test [7] is T4, Tyrosyl-tRNA synthetase, putative (Trypanosoma cruzi (strain CL Brener)) (UniProt Q4DSP6).
T4 sequence (whole entry): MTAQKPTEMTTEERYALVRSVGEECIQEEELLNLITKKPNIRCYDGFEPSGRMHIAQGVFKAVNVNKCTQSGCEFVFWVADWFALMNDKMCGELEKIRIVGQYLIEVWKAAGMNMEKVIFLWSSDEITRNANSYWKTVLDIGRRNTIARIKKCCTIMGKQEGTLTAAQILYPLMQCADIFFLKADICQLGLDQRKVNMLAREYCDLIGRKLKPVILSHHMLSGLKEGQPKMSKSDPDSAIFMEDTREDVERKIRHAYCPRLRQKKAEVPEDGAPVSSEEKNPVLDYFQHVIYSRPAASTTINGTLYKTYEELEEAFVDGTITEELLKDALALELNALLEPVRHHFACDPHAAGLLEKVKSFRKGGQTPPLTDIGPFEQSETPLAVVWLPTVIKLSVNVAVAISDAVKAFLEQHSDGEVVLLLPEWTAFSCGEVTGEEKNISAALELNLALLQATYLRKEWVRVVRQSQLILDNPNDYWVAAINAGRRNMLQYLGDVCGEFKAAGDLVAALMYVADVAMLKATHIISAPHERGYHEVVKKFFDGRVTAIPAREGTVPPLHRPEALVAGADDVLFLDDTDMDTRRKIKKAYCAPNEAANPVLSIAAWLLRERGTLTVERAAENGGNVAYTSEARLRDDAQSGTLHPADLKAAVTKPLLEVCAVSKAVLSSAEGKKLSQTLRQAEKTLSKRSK
Briefly: Trypanosoma cruzi tyrosyl tRNA synthetase (TcYRS) _High Tyrosine SOP. Also: in the data most compounds retested in dose-response had high values. The format is functional. Particulars: 30 µM.

Test [8] addresses T4, Tyrosyl-tRNA synthetase, putative (Trypanosoma cruzi (strain CL Brener)). Briefly: Trypanosoma cruzi tyrosyl tRNA synthetase (TcYRS) SOP. The format is functional. Particulars: 30 µM.
Test [9] deals with Chromo domain-containing protein 1 (Saccharomyces cerevisiae (strain ATCC 204508 / S288c) (Baker's yeast)) (UniProt P32657). Briefly: ScCHD-1 Enzyme Inhibition Assay. Also: in the data most compounds retested in dose-response had high values. In kind it is functional. Particulars: 30 µM.

For some of these results: Potency and affinity values are given separately.

Chain of Protein translocase subunit SecA (Escherichia coli (strain K12)) (P10408 whole entry): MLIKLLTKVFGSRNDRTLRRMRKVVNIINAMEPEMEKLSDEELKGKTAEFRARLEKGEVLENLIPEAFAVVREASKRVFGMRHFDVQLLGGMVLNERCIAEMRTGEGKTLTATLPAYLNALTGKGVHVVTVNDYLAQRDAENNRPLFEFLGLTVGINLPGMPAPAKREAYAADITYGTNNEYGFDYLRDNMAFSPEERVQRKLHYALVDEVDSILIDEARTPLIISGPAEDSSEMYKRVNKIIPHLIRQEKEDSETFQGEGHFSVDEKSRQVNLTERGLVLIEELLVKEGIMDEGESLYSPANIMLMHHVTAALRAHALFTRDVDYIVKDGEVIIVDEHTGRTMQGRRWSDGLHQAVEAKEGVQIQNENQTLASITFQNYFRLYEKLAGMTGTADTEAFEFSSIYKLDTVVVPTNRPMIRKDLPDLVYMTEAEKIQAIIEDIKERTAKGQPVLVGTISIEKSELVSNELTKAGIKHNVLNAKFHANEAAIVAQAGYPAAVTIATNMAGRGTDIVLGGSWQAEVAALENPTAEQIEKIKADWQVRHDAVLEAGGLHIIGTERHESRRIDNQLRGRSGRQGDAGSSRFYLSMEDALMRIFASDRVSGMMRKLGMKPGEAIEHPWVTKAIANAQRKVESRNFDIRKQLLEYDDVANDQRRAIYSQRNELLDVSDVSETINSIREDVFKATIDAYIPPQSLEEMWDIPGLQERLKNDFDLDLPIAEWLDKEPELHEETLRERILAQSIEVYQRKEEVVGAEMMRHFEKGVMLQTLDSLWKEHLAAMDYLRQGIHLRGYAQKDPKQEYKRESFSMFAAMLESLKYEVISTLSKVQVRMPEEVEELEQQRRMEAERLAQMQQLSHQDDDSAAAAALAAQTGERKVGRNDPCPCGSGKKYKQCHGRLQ
Chain of Sialic acid-binding Ig-like lectin 9 (Homo sapiens) (Q9Y336 whole entry): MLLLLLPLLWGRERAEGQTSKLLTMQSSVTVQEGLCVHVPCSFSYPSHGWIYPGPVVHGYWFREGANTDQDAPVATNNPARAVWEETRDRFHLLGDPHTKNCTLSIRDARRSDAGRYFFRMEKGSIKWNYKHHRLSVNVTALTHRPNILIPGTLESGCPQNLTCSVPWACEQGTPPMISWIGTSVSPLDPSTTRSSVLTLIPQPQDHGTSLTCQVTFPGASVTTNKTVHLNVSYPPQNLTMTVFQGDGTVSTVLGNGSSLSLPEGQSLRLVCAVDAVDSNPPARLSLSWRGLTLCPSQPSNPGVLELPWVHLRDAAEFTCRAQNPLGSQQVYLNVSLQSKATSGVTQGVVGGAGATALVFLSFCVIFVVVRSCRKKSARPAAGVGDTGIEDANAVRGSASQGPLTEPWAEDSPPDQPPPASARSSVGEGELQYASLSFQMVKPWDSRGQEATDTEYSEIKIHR
Chain of Chromo domain-containing protein 1 (Saccharomyces cerevisiae (strain ATCC 204508 / S288c) (Baker's yeast)) (P32657 whole entry, the tested form may be a part): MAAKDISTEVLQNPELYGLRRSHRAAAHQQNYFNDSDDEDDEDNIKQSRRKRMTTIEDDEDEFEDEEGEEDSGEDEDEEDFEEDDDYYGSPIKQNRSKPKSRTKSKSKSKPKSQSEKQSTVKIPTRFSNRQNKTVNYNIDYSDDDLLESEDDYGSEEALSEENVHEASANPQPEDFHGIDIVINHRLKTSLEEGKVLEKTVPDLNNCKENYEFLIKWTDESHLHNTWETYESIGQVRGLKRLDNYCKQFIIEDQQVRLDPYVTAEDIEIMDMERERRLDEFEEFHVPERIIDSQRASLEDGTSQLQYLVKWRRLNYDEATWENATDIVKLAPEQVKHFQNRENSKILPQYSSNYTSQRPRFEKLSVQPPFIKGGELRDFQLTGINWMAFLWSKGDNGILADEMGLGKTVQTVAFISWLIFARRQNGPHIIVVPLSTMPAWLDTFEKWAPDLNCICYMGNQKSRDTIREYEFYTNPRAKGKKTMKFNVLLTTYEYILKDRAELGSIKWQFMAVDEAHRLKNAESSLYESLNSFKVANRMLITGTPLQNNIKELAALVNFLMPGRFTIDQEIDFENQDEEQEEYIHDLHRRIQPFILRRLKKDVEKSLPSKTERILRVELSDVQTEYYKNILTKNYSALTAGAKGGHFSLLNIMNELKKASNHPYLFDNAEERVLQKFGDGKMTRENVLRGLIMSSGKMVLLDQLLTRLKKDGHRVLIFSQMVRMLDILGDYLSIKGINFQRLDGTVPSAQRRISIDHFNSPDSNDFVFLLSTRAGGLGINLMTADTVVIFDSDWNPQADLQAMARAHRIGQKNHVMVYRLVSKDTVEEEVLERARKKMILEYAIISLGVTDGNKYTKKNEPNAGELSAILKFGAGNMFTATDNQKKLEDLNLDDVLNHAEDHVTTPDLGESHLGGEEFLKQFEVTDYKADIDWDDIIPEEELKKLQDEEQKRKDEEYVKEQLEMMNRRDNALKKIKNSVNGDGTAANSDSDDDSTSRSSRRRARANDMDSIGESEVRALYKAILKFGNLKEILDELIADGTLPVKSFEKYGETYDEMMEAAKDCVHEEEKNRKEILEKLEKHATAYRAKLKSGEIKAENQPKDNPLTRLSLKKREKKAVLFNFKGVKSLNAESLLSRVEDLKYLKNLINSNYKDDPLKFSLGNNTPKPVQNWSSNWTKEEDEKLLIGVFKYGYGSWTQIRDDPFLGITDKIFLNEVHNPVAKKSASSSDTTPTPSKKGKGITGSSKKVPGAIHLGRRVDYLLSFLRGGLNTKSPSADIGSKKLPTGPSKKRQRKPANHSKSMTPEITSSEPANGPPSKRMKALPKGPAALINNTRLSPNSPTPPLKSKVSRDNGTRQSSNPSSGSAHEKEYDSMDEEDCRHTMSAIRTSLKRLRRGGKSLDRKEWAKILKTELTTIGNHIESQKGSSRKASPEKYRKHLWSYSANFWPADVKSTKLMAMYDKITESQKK

Turning to `COc1ccccc1CN(C)C(=O)c1cc(CN2CCC(O)CC2)on1`, the Percent Effect in test [1] was -4.25%; in test [2], 2.74%; in [3], 26.1%; in test [4], 19.3%; in the test on Trypanosoma cruzi, 3.53%; in [5], 18.6%. The Percent Effect in test [6] is 12.8%; in the test filed under Homo sapiens, -1.57%; in test [7], 6.45%; in test [8], 20%; in [9], 100%.
As for `CN(Cc1cccc(F)c1)C(=O)CN1CCCC1CCc1ccccc1` (stereo not drawn), the Percent Effect in test [1] is -3.56%; in test [2] it was -7.79%; in [3], 2.67%; in test [4], 4.42%; with Trypanosoma cruzi, 3.44%; in test [5], -1.38%. In addition, the Percent Effect was 2% in test [6]; -5.85% in the test filed under Homo sapiens; 1.07% in [7]; -3.7% in test [8]; 113% in [9].
As for `CC(C)OCc1ncn2c1CN(Cc1cccs1)CCC2`, the Percent Effect is -1.74% in [1]; -2.7% in test [2]; -26.4% in test [3]; 0.954% in test [4]; -2.25% in the test with Trypanosoma cruzi; -2.23% in test [5]. Moreover, the Percent Effect in test [6] is 9.04%; in the test listed under Homo sapiens, 12.4%; in test [7], -2.16%; in [8], 2.56%; in test [9] it was -2.17%.
`CCOCCN1CCN(Cc2nnc(C3CC3)o2)CC1CC` (stereo not drawn): the Percent Effect in test [1] was -2.67%; in [2] it was 11%; in test [3], -18%; in test [4] it was 17.7%; in the test on Trypanosoma cruzi, 8.03%; in [5] it was 18.6%. Further, the Percent Effect in test [6] is 1.95%; in the test filed under Homo sapiens, 2.56%; in [7] it was 2.15%; in [8], 7.5%; in test [9] it was -5.28%.
For the compound `COCCNc1nc2c(c(NCc3ccncc3)n1)CCNCC2`, the Percent Effect in test [1] was 1.06%; in [2], 0%; in test [3] it was -4.61%; in test [4], 0.0545%; with Trypanosoma cruzi, 3.28%; in test [5], -3.81%. Moreover, the Percent Effect in test [6] was 13.8%; in the test filed under Homo sapiens, 5.66%; in test [7], 5.82%; in test [8], 7.32%; in test [9], -2.76%.
Turning to `Cc1nc2cc(C(=O)N3CCCC(n4cncn4)C3)ccc2n1C` (stereo not drawn), the Percent Effect in test [1] is -4.14%; in [2], 5.41%; in test [3], -2.29%; in [4], 11.4%; with Trypanosoma cruzi, 9.75%; in test [5] it was -0.924%. Further, the Percent Effect in test [6] is -5.21%; in the test listed under Homo sapiens, 0.593%; in test [7], 3.96%; in test [8], 13.4%; in [9] it was -2.87%.
On to `NC(=O)c1cnn2c1NCC(CNCCCOc1ccccc1F)C2` (stereo not drawn), for which the Percent Effect in test [1] is -2.54%; in [2], 5.26%; in test [3] it was 0.424%; in test [4], 14.6%; in the test with Trypanosoma cruzi it was 3.38%; in test [5] it was -1.15%. Further, the Percent Effect was 0.167% in test [6]; 2.29% in the test filed under Homo sapiens; 9.31% in test [7]; 12.2% in [8]; -10.9% in [9].
On to `CCCNC(=O)c1c(-n2cnnn2)sc2c1CCC2`, for which the Percent Effect in test [1] was -1.2%; in test [2] it was 7.89%; in test [3], 4.3%; in test [4], 2.22%; in the test on Trypanosoma cruzi it was -9.45%; in test [5] it was 3.55%. Moreover, the Percent Effect in test [6] is 9.3%; in the test filed under Homo sapiens, 2.78%; in [7], 5.32%; in test [8] it was 0%; in test [9], -5.31%.
